Test results: PubChem BioAssay (NCI)
Several values for one entry are separate records, joined by “and”; a condition that tells them apart may be missing. Identical values can stand only once. About 83,000 compounds went through this panel and 20% of them were active in at least one assay; those are over-represented in the sample as a whole.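 Activity criterion: percent growth below 10, measured after cells in 96-well plates were exposed to a single compound concentration for 48 hours.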 Activity calls are given as the source filed them.

Key:
Experiment in all cases: NCI-60 one-dose screen, 48 h (100 = growth as untreated, 0 = no growth, -100 = all killed)
SK-MEL-2 melanoma = system: SK-MEL-2 melanoma
EKVX NSCLC = conditions: 10 µM unless noted
SN12C renal = system: SN12C renal
UO-31 renal = system: UO-31 renal
TK-10 renal = system: TK-10 renal
ACHN renal = system: ACHN renal
CAKI-1 renal = system: CAKI-1 renal
A498 renal = system: A498 renal
CCRF-CEM leukemia = conditions: 10 µM unless noted
MOLT-4 leukemia = system: MOLT-4 leukemia
SR leukemia = conditions: 10 µM unless noted
RPMI-8226 leukemia = system: RPMI-8226 leukemia
OVCAR-5 ovarian = system: OVCAR-5 ovarian
OVCAR-4 ovarian = system: OVCAR-4 ovarian
SK-OV-3 ovarian = conditions: 10 µM unless noted
IGROV1 ovarian = system: IGROV1 ovarian
NCI/ADR-RES ovarian = system: NCI/ADR-RES ovarian
OVCAR-8 ovarian = conditions: 10 µM unless noted
OVCAR-3 ovarian = conditions: 10 µM unless noted
HS 578T breast = conditions: 10 µM unless noted

Measured: growth

COc1ccc(-c2cscc2N)cc1
inactive: SK-MEL-2 melanoma; 10 µM 95.1% | SK-MEL-2 melanoma; 100 µM 24.6% | EKVX NSCLC 51.4% [100 µM] | SN12C renal; 10 µM 71.2% | SN12C renal; 100 µM 55.1% | UO-31 renal; 10 µM 78% | UO-31 renal; 100 µM 27% | TK-10 renal; 10 µM 101% | TK-10 renal; 100 µM 74.4% | ACHN renal; 10 µM 54.7% | ACHN renal; 100 µM 40.7% | CAKI-1 renal; 10 µM 70.9% | CAKI-1 renal; 100 µM 29.2% | A498 renal; 10 µM 83.3% | A498 renal; 100 µM 80.6% | CCRF-CEM leukemia 31.3% [100 µM] | MOLT-4 leukemia; 10 µM 66.4% | MOLT-4 leukemia; 100 µM 38.6% | SR leukemia 59.1% [100 µM] | RPMI-8226 leukemia; 10 µM 88.7% | RPMI-8226 leukemia; 100 µM 23.7% | OVCAR-5 ovarian; 10 µM 87.5% | OVCAR-5 ovarian; 100 µM 78.9% | OVCAR-4 ovarian; 10 µM 103% | OVCAR-4 ovarian; 100 µM 45.3% | SK-OV-3 ovarian 80.2% [100 µM] | IGROV1 ovarian; 10 µM 91.1% | IGROV1 ovarian; 100 µM 58% | NCI/ADR-RES ovarian; 10 µM 77.8% | NCI/ADR-RES ovarian; 100 µM 78.1%

COC(=O)c1nc(=S)[nH]c(C(=O)OC)c1C(=O)c1ccc2ccccc2c1
inactive: SK-MEL-2 melanoma; 10 µM unless noted 104% | EKVX NSCLC 103% | SN12C renal; 10 µM unless noted 97.2% | UO-31 renal; 10 µM unless noted 81% | TK-10 renal; 10 µM unless noted 109% | ACHN renal; 10 µM unless noted 101% | CAKI-1 renal; 10 µM unless noted 86.2% | A498 renal; 10 µM unless noted 119% | CCRF-CEM leukemia 102% | MOLT-4 leukemia; 10 µM unless noted 103% | RPMI-8226 leukemia; 10 µM unless noted 103% | OVCAR-8 ovarian 107% | OVCAR-5 ovarian; 10 µM unless noted 101% | OVCAR-4 ovarian; 10 µM unless noted 96.9% | SK-OV-3 ovarian 101% | IGROV1 ovarian; 10 µM unless noted 98.5% | OVCAR-3 ovarian 109% | NCI/ADR-RES ovarian; 10 µM unless noted 106%

Cc1cc(N)c2ccccc2[n+]1CCCCCCCCCC[n+]1c(C)cc(N)c2ccccc21
active: SK-MEL-2 melanoma; 10 µM unless noted -23.7% and -19.9% | SN12C renal; 10 µM unless noted 5.16% and 5.31% | A498 renal; 10 µM unless noted -7.94% | MOLT-4 leukemia; 10 µM unless noted -43.9% and 1.26% | RPMI-8226 leukemia; 10 µM unless noted 9.49% and -11.6% | OVCAR-5 ovarian; 10 µM unless noted -58.1% | SK-OV-3 ovarian 9.8% and -29.2% | IGROV1 ovarian; 10 µM unless noted 4.94% and -18.4%
13.4% (inactive) and 1.53% (active): EKVX NSCLC
6.34% (active) and 22% (inactive): CCRF-CEM leukemia
inactive: UO-31 renal; 10 µM unless noted 19.2% and 65.3% | TK-10 renal; 10 µM unless noted 21.1% and 35.1% | ACHN renal; 10 µM unless noted 42.8% | CAKI-1 renal; 10 µM unless noted 30.9% and 69.6% | OVCAR-8 ovarian 26.8% | HS 578T breast 34.7% | NCI/ADR-RES ovarian; 10 µM unless noted 66.2% and 64.1%

CCOC(=O)/C(=C\c1ccc(-c2ccccc2)cc1)C(C)=O
inactive: SK-MEL-2 melanoma; 10 µM unless noted 104% | EKVX NSCLC 99.2% | SN12C renal; 10 µM unless noted 89.9% | UO-31 renal; 10 µM unless noted 82.7% | TK-10 renal; 10 µM unless noted 86.1% | ACHN renal; 10 µM unless noted 104% | CAKI-1 renal; 10 µM unless noted 98.7% | A498 renal; 10 µM unless noted 92.2% | CCRF-CEM leukemia 107% | MOLT-4 leukemia; 10 µM unless noted 107% | RPMI-8226 leukemia; 10 µM unless noted 105% | OVCAR-8 ovarian 113% | OVCAR-5 ovarian; 10 µM unless noted 96.7% | SK-OV-3 ovarian 116% | IGROV1 ovarian; 10 µM unless noted 101% | OVCAR-3 ovarian 98.2% | HS 578T breast 103% | NCI/ADR-RES ovarian; 10 µM unless noted 103%

N#CSCc1ccc(CSC#N)c(Cl)c1
inactive: SK-MEL-2 melanoma; 10 µM unless noted 86.2% | EKVX NSCLC 90.9% | SN12C renal; 10 µM unless noted 50.5% | UO-31 renal; 10 µM unless noted 36.7% | TK-10 renal; 10 µM unless noted 94.3% | ACHN renal; 10 µM unless noted 56.5% | CAKI-1 renal; 10 µM unless noted 41.7% | A498 renal; 10 µM unless noted 91.9% | CCRF-CEM leukemia 19.3% | MOLT-4 leukemia; 10 µM unless noted 28.9% | RPMI-8226 leukemia; 10 µM unless noted 41.9% | OVCAR-8 ovarian 95.6% | OVCAR-5 ovarian; 10 µM unless noted 96.7% | SK-OV-3 ovarian 115% | IGROV1 ovarian; 10 µM unless noted 91.2% | HS 578T breast 94.1% | NCI/ADR-RES ovarian; 10 µM unless noted 77.9%

O=C1c2ccccc2C(=O)N1c1ccccc1
inactive: SK-MEL-2 melanoma; 10 µM unless noted 128% | EKVX NSCLC 93% | SN12C renal; 10 µM unless noted 97.2% | UO-31 renal; 10 µM unless noted 89.1% | TK-10 renal; 10 µM unless noted 117% | ACHN renal; 10 µM unless noted 99.5% | CAKI-1 renal; 10 µM unless noted 81.3% | A498 renal; 10 µM unless noted 109% | CCRF-CEM leukemia 114% | MOLT-4 leukemia; 10 µM unless noted 103% | RPMI-8226 leukemia; 10 µM unless noted 119% | OVCAR-8 ovarian 98.6% | OVCAR-5 ovarian; 10 µM unless noted 107% | OVCAR-4 ovarian; 10 µM unless noted 105% | SK-OV-3 ovarian 99.1% | IGROV1 ovarian; 10 µM unless noted 105% | HS 578T breast 119% | NCI/ADR-RES ovarian; 10 µM unless noted 105%

N#CSCc1c(Cl)cccc1Cl
active: OVCAR-3 ovarian 4.78%
inactive: SK-MEL-2 melanoma; 10 µM unless noted 102% | EKVX NSCLC 103% | SN12C renal; 10 µM unless noted 93.3% | UO-31 renal; 10 µM unless noted 40.2% | TK-10 renal; 10 µM unless noted 101% | ACHN renal; 10 µM unless noted 49.9% | CAKI-1 renal; 10 µM unless noted 47.7% | A498 renal; 10 µM unless noted 85.1% | CCRF-CEM leukemia 44.1% | MOLT-4 leukemia; 10 µM unless noted 90.9% | SR leukemia 59.5% | RPMI-8226 leukemia; 10 µM unless noted 47.7% | OVCAR-5 ovarian; 10 µM unless noted 106% | OVCAR-4 ovarian; 10 µM unless noted 35.2% | SK-OV-3 ovarian 96.6% | IGROV1 ovarian; 10 µM unless noted 11.5% | HS 578T breast 80.6% | NCI/ADR-RES ovarian; 10 µM unless noted 95.4%
